Data published in PubChem BioAssay AID504727 (Broad Institute, 2011).
Calls of active or inactive are those of the source.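 How the source made its calls: active means fitted half-maximal concentration AC50 at or below ten times the highest valid tested dose, with signal falling as DNA is displaced (actives reach about 34 µM in these data); inconclusive means flat fit at moderate signal loss, or poor fit quality; inactive means the rest, including signal rising instead of falling.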

Assay: acridine orange-DNA binding displacement – biochemical, fluorescence polarization, cherry-picked samples, set 2, artefact control for KSHV LANA DNA-binding inhibitor project, dose response (AID 504727)
Conditions: series mostly up to 35 µM

AC50, inactive:
N=c1ccn(Cc2ccc(Cl)cc2)cc1, O=C(O)COc1ccc2c(c1)O/C(=C\c1ccco1)C2=O, Cc1cccc(COc2ccc(/C=N/NC(=O)c3nnn(-c4nonc4N)c3COc3ccc(F)cc3)cc2)c1, CCOC(=O)c1ccccc1Nc1cc(C)nc2nc(C)nn12, COc1ccc(OC2CCN(S(=O)(=O)c3ccc(OC)cc3)CC2)cc1, COc1ccc(CNC(=O)C2CCC(CNC(=O)[C@@H]3Cc4ccccc4CN3)CC2)cc1 (stereo partly specified)
